This passage reports sensor-assay potency score (higher = more potent) results from the OligoGym collection.
Note: reference of the scale not given here.

The target in one assay is SLC34A1. The experiment in a line: pooled miR-30 sensor sort-seq; sequence = guide strand. To be noted: shRNA.
Consider TAGAGGACGGCAAACCAGCGGT, for which the sensor-assay potency score (higher = more potent) is -0.623.
On the same count and under the same terms, the result for TTCAGGGAGTGCATCCAGCGAG reads -0.619; that for TAGTCATGTGTACACGTGCAGA, -1.32; that for TTGACTAGGAGGATGAGGCAGG, 0.548.
Still for that read-out and setting: to TTGGAACCCAGTGTGAGCGGGT belongs 0.313; to TTGATGAGCACCACGAAGGCCA, -0.0356; to TCCGTATTGATGACCTTCTGGA, -0.714.
Consider TCTGTGATGATCTTGAGCAGGT, for which the sensor-assay potency score (higher = more potent) was 0.374.

Another assay concerns the target SLC35D2. The description is as above. Conditions: shRNA.
With TTAGCTTGGACACATATAGTAT, the sensor-assay potency score (higher = more potent) was -0.569.
Same read-out and setting: to TAGGATAAACACAACATTCTTC belongs 0.0517; to TAGACTAAAGACATGTCTGTTT, -0.123; to TAAACTGAAACAACTGGCCCTT, 0.105.
The same measure, in the same setting: the result for TAGCTGCACAGAACCGTGGAGT reads -0.729; that for TAATAGCTGCACAGAACCGTGG, -0.868; that for TTTCTTATCAAAATCAGGGAAG, -0.741.
Still for that read-out and setting: the result for TTGTGCTTGATAATCCACTTAT reads -0.388.
On to TACATTTCTTGAGACTGCCATT, for which the sensor-assay potency score (higher = more potent) was -1.38.
Same read-out and setting: to TTACTTGTGCTTGATAATCCAC belongs -0.229; to TTAACTAATTTTATTAGACTAA, -1.13.
Still for that read-out and setting: the result for TATAGTATCATTATGGTGGCTG reads 0.443.

The target in the next assay is SLC38A11. Described as above. Conditions: shRNA.
Turning to TTGTGTTGTCTGCTGAACATGA, the sensor-assay potency score (higher = more potent) is -0.294.
Turning to TTTATCAATAAAACAAGGGAAA, the sensor-assay potency score (higher = more potent) is -1.2.
TTGAGTTCTAGAACTATCCCGA showed a sensor-assay potency score (higher = more potent) of 0.433.
The same measure, in the same setting: to TTCTAGAGAACTGTAAACTAAG belongs -0.917.
On the same count and under the same terms, to TTGAGTATTTGTAATAGCCATG belongs -1.21; to TAATTTTCAAATAAGTCCCCTT, 0.231; to TAAACCTGTAGAGATGAGGGAG, 0.481.
The same measure, in the same setting: to TTAAAGTAGAAAGTTGTGTTGT belongs 0.823; to TACAACAATGTGGAAAACCGAT, -0.853; to TCAAGTATCCACATGTAGCAAA, -0.803.
For TCTGCTGAACATGAGACTCTGA, the sensor-assay potency score (higher = more potent) came to 0.182.
Take TTTTATTGACCAAAGACTGGTA: the sensor-assay potency score (higher = more potent) is -0.145.

A further assay deals with SLC39A12. Described as above. Conditions: shRNA.
For the sequence TAGAAATATCTCCACCAGCTGC, the sensor-assay potency score (higher = more potent) was -1.07.
On the same count and under the same terms, to TGAAGAACAGATCTCTTCCTGA belongs 0.419; to TTTGATACAAGTACTTCTGGTC, 0.47.
The same measure, in the same setting: the result for TTGCTTGTCACTTAACTTGCTT reads -0.0821; that for TTGTCCCAGACAAACACCCTGG, -0.6; that for TTTTGATACAAGTACTTCTGGT, -0.57.
The same measure, in the same setting: to TTTTTGATACAAGTACTTCTGG belongs 0.0669; to TGACACAAGATAGCAATCGTAG, -0.876.
